In the supplement of paper PMC6279402 one finds relative viability data, which are given here for 14 compounds.

Structures can show the parent of a compound that is named as a salt. ± gives the standard deviation of the averaged measurements.

The subject of the experiment is A549. Briefly: relative viability (normalised to negative control = 1, bortezomib = 0) (fraction); higher = less cytotoxic. The following applies: inflammatory serum-free RHB-A with cytokines + LPS; 5 d + 24 h CellTiter-Blue; compound 30 nM; GSK126 pretreatment: none (vehicle).
In the case of `CN(C)c1ccc(-c2nc3ncc(Cl)c(N4CCN(CC(=O)Nc5nccs5)CC4)c3[nH]2)cc1`, the relative viability was 0.983 ± 0.091.

`COc1cc2/c(=N/c3ccc(Br)cc3F)nc[nH]c2cc1OCC1CCN(C)CC1` [Vandetanib]: the relative viability amounted to 0.924 ± 0.083.

In the case of `O=NN(CCCl)C(=O)NCCCl` [Carmustine], the relative viability was 0.858 ± 0.13.

Take `N#CCNC(=O)c1ccc(-c2ccnc(Nc3ccc(N4CCOCC4)cc3)n2)cc1`: the relative viability is 0.961 ± 0.042.

For `O=C(Nc1cccc(Cl)c1)Nc1ncc(CCNc2ncnc3ccsc23)s1` [SNS-314 Mesylate], the relative viability was 0.639 ± 0.054.

For `O=c1c(O)c(-c2ccc(O)c(O)c2)oc2cc(O)cc(O)c12` [QUERCETIN; Quercetin(Sophoretin); Quercetin dihydrate], the relative viability amounted to 0.911 ± 0.052.

Turning to `COc1ccc2c3n(c(=NC(=O)c4cccnc4)nc2c1OC)CCN3`, the relative viability was found to be 0.75 ± 0.044.

For the compound `CN(Cc1cnc2nc(N)nc(N)c2n1)c1ccc(C(=O)N[C@@H](CCC(=O)O)C(=O)O)cc1` [Methotrexate hydrate; Methotrexate], the relative viability was 0.84 ± 0.052.

In the case of `Cc1nc(NC(=O)N2CCC[C@H]2C(N)=O)sc1-c1csc(C(C)(C)C)n1`, the relative viability turned out to be 0.869 ± 0.085.

On to `O=C(NC[C@H](O)CO)c1ccncc1Nc1ccc(I)cc1F`, for which the relative viability was found to be 0.352 ± 0.0078.

For the compound `O=C1CCC(N2C(=O)c3ccccc3C2=O)C(=O)N1` (centres undefined), the relative viability is 0.862 ± 0.13.

`CC(C)Cn1cnc2c(N)nc3ccccc3c21` [Imiquimod]: the relative viability worked out at 0.794 ± 0.058.

As to `Cc1cc(Nc2cc(CN3CCOCC3)c3nc(C)c(Cc4ccc(Cl)cc4F)n3n2)n[nH]1`, the relative viability was 0.988 ± 0.062.

In the case of `CS(=O)(=O)N1CCN(Cc2cc3nc(-c4cccc5[nH]ncc45)nc(N4CCOCC4)c3s2)CC1`, the relative viability turned out to be 0.719 ± 0.062.
